# Screens: PubChem BioAssay, Sanford-Burnham Center for Chemical Genomics
# Hits are enriched below; roughly 31% of the tested compounds scored in any of these assays.
# CYP2C19 inhib – inhibitors of human CYP2C19; CYP2C19 Supersomes, luciferin-H EGE luminescence, 30 min; inhibition, % at 5 µM; actives 21% (n = 96,000); AID 778;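 active = CYP2C19 inhibition above a set limit at 5 µM in the primary screen, cut at about 50% in these data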;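 also: plate controls were negative control wells for no effect and 2.5 mM tranylcypromine positive control for full effect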
# Target sequence (P33261 whole entry, looked up): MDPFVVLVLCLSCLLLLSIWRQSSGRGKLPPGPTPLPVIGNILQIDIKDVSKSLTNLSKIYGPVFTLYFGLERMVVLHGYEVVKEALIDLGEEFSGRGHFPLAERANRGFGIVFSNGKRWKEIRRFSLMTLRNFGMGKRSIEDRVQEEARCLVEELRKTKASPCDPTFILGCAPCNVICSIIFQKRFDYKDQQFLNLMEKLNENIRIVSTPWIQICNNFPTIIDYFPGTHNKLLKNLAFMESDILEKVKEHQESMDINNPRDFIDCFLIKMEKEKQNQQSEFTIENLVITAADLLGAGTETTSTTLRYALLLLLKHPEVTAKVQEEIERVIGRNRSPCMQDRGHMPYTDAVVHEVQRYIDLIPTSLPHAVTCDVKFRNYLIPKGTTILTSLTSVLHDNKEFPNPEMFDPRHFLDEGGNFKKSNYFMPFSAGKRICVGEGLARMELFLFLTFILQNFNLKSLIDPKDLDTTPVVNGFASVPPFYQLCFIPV
# CYP2C9 inhib – blocks human cytochrome P450 2C9; P11712; CYP2C9 Supersomes, luciferin-H conversion, luminescence; inhibition, % at 5 µM; actives 20% (n = 96,000);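 active = blocking of liver enzyme CYP2C9 beyond about 50% at 5 µM, limit read from the data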
# CYP2C9 activ – CYP2C9 (human) activation; recombinant CYP2C9, luciferin-H conversion, luminescence; stronger effect = higher value; factor 1 = untreated enzyme, 0 = blocked; activation factor at 5 µM; actives 1.4% (n = 96,000); AID 1024;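 active = activation factor of 2 or more for CYP2C9 at a 5 µM dose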;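 also: 0 = sulfaphenazole-blocked wells and 1 = vehicle-only wells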
# CYP2C19 activ – cytochrome P450 2C19 (human) activation | P33261 | recombinant CYP2C19, luciferin-H EGE luminescence; stronger effect = higher value; 0 = fully inhibited enzyme, 1 = untreated enzyme | activation factor at 5 µM | 96,000 tested, under 10 active | AID 1025;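 active = activation factor of at least 2 at 5 µM in the primary screen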;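 also: 0 = wells with 2.5 mM tranylcypromine and 1 = vehicle-only wells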
# * marks the source's active call; other numbers are inactive results.
SMILES,CYP2C19 inhib,CYP2C9 inhib,CYP2C9 activ,CYP2C19 activ
Nn1c(SCc2nc3ccccc3[nH]2)nnc1-c1ccccc1,14,-36,1.4,0.9
O=C(Nc1nccs1)C1CCCN(S(=O)(=O)c2cccnc2)C1 (configuration not stated),46,37,0.6,0.5
Cc1ccc(S(=O)(=O)N(C)CC(=O)NC2CC(C)(C)NC(C)(C)C2)cc1,-17,-18,1.2,1.2
C=CCSc1nnc(NC(=O)c2nc(SCC)ncc2Cl)s1,-2,34,0.7,1
CCOC(=O)C(=O)c1csc(NC(=O)COc2ccc(N(C)S(=O)(=O)c3ccc(F)cc3)cc2)n1,57*,59*,0.4,0.4
O=C(CN1CCN(c2ccccc2F)CC1)Nc1ccccc1F,88*,80*,0.2,0.1
O=C(CN1C(=O)COc2ccccc21)N(Cc1ccccc1)Cc1ccccn1,10,12,0.9,0.9
Cc1cccc(NC(=O)c2ccccc2C(=O)O)c1,-14,-22,1.2,1.1
O=C(CN(Cc1ccc2c(c1)OCO2)C(=O)c1cnsn1)NC1CCCC1,88*,27,0.7,0.1
Cc1noc(C)c1CSc1ncnc2ccccc12,96*,86*,0.1,0
COc1ccc(S(=O)(=O)n2ccc(-c3cnc(-c4ccccc4)s3)n2)cc1,21,69*,0.3,0.8
O=C(CSc1ccc(Cl)cc1)OCc1nnc(-c2ccccc2)o1,3,12,0.9,1
Cc1ccc(N=C(NO)c2nonc2N)cc1,42,9,0.9,0.6
CCn1c(NCc2cccs2)nc2ccccc21,57*,-54,1.5,0.4
CC1(c2ccccc2)NC(=O)N(CC(=O)Nc2cccc(C#N)c2)C1=O (configuration not stated),34,73*,0.3,0.7
Cc1ccc(-n2ncc3c2ncn2c(-c4ccncc4)nnc32)cc1,14,38,0.6,0.9
O=C(O)CSCC(=O)Nc1ccc(C2CCCCC2)cc1,3,64*,0.4,1
CC(C)(C)C1CCc2onc(C(=O)Nc3ccc(F)cc3F)c2C1 (configuration not stated),63*,24,0.8,0.4
COc1cccc(/C=N/NC(=O)c2ccc(COc3ccc(Cl)cc3Cl)o2)c1,15,14,0.9,0.9
O=C(COC(=O)C1CCCN1C(=O)c1cccs1)c1ccccc1 (configuration not stated),88*,-12,1.1,0.1
CCNC(=S)NN(c1ccccc1)c1ccccc1,96*,44,0.6,0
CCOC(=O)/C(C#N)=C1/SC(CC)C(=O)N1c1ccc(C)cc1 (configuration not stated),91*,55*,0.4,0.1
CCCN1CCN(c2ncnc3c2nnn3Cc2ccccc2)CC1,36,14,0.9,0.6
CC(=O)c1cccc(NC(=O)c2ccco2)c1,11,7,0.9,0.9
Cn1c(=O)[nH]c(=O)c2c1nc(N1CCN(Cc3ccccc3)CC1)n2CCSc1ncccn1,75*,50,0.5,0.2
SMILES,CYP2C19 inhib,CYP2C9 inhib,CYP2C9 activ,CYP2C19 activ
O=C(CSc1nnc2scc(-c3ccccc3)n12)NCC1CCCO1 (configuration not stated),15,-10,1.1,0.9
Cc1ccc(S(=O)(=O)N(CC(O)CN2CCOCC2)c2cc(Cl)ccc2Cl)cc1 (configuration not stated),54*,18,0.8,0.5
O=C(CSc1nc2c(c(=O)[nH]1)CCCC2)Nc1ccc(Cl)cc1F,-14,5,1,1.1
COCCNC(=O)COc1ccc(Br)cc1Cl,40,3,1,0.6
O=C(c1ccc(CS(=O)(=O)c2ccc(Br)cc2)o1)N1CCCCCC1,80*,-29,1.3,0.2
CCOCCCNC(=O)c1ccc(CS(=O)(=O)Cc2ccccc2F)o1,12,0,1,0.9
O=C1CCCC2=C1C(Cc1ccccc1)C1=C(CCCC1=O)O2,82*,23,0.8,0.2
Fc1ccc(NC(=S)NCc2ccccn2)cc1,13,-2,1,0.9
CN(C)c1ccc(-c2nnn(CC(=O)Nc3ccccc3N3CCOCC3)n2)cc1,48,90*,0.1,0.5
CC(C)N(CCc1ccncc1)C(=O)Nc1ccc(F)cc1,97*,87*,0.1,0
Oc1ccccc1-c1nc(NCC2CCCO2)c2ccccc2n1 (configuration not stated),8,41,0.6,0.9
